Results reported in PMC4336329 (PLoS ONE, 2015).
Among all 310,000 compounds or so, about 14,000 (4.5%) showed an effect of 50% or more. Effects have a minus sign here. Only a selection was taken, and strong results are over-represented in it overall.

molecular target: human ether-à-go-go-related gene (hERG) potassium channel (human, UniProt Q12809); test: primary screen, population patch clamp on CHO cells stably expressing hERG; higher = less effect of the substance
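Also: peak tail current of the secondary pulse compared with the same well before compound.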

human ether-à-go-go-related gene (hERG) potassium channel, sequence (Q12809 whole entry, looked up): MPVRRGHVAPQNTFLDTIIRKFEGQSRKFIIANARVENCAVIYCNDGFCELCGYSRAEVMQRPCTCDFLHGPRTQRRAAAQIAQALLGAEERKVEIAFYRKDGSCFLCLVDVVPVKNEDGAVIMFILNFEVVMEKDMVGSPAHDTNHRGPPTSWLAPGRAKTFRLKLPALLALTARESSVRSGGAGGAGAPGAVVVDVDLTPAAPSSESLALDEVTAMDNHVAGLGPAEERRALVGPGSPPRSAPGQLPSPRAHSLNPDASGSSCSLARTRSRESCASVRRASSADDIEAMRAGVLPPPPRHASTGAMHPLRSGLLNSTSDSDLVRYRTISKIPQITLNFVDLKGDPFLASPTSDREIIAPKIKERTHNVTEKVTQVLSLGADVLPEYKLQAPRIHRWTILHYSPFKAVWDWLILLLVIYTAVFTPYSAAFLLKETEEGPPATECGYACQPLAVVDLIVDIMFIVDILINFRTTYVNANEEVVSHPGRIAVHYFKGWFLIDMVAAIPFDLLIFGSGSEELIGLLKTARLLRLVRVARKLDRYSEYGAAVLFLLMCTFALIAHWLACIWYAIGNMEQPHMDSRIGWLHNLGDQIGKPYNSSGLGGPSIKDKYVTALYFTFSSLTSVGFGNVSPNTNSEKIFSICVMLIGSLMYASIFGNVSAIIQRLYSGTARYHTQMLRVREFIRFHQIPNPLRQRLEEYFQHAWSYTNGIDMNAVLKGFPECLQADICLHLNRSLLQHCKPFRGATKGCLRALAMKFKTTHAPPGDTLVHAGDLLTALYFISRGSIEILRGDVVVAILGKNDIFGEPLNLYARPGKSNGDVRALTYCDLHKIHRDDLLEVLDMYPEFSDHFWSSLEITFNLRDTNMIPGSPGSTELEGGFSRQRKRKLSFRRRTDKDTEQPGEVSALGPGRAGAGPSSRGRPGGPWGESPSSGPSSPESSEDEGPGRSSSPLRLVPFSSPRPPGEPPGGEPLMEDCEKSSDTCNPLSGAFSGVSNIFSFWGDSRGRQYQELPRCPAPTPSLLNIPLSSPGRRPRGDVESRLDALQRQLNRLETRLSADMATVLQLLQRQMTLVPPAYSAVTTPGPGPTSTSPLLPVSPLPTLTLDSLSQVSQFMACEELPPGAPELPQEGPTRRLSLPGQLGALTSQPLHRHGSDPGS

With `COc1cc(CNCc2ccccn2)ccc1OCc1ccc(Cl)cc1Cl.Cl` as the compound, how does the “hERG current change (%, negative = inhibition) at 10uM” value read?
Its value is -58.1%.

For `CCN1CCN(Cc2cc(=O)oc3cc(C)cc(C)c23)CC1`, which “hERG current change (%, negative = inhibition) at 10uM” value is on record?
Its value is -68.1%.

`COc1ccc(CN2CCC(C(=O)N3CCN(c4ccccc4F)CC3)CC2)cc1OC` was tested. Which “hERG current change (%, negative = inhibition) at 10uM” value did it give?
The value was -37%.

Which “hERG current change (%, negative = inhibition) at 10uM” value does the source give for `O=C1Nc2ccc(S(=O)(=O)N3CCCC3)c3cccc1c23` here?
Its value is -7.57%.

`CCN(CC(=O)Nc1ccc2c(c1)OCCO2)CC(=O)Nc1ccc2c(c1)OCO2` was tested. Which “hERG current change (%, negative = inhibition) at 10uM” value did it give?
The value was 28%.

With `Cc1cc(/C=C2\C(=O)NC(=O)N(Cc3ccccc3Cl)C2=O)c(C)n1-c1ccc(C(=O)O)cc1` as the compound, how does the “hERG current change (%, negative = inhibition) at 10uM” value read?
The value was 46%.

How did the “hERG current change (%, negative = inhibition) at 10uM” value turn out when `CCOc1ccccc1NC(=O)CSc1nnc(-c2ccccc2Cl)n1Cc1ccco1` was run?
The value was -32%.

How did the “hERG current change (%, negative = inhibition) at 10uM” value turn out when `COc1ccc(CN2CCN(Cc3ccccc3C(F)(F)F)CC2)c(OC)c1.O=C(O)C(=O)O` was run?
Its value is -74.2%.

For `CCN(CC)P(=O)(c1n(CC)cc[n+]1CC)N(CC)CC.[I-]`, which “hERG current change (%, negative = inhibition) at 10uM” value is on record?
The value was 15.1%.

`C=CCOc1ccccc1CN1CCN(CCc2ccccc2)C(CCO)C1` (stereo not drawn) was tested. Which “hERG current change (%, negative = inhibition) at 10uM” value did it give?
The value was -59.4%.

How did the “hERG current change (%, negative = inhibition) at 10uM” value turn out when `COc1ccc(CNc2ncc(-c3cccc([N+](=O)[O-])c3)n2C)c(OC)c1OC.O=C(O)C(=O)O` was run?
Its value is -47.5%.

`O=C(O)C(=O)O.Oc1ccccc1NCC(O)Cn1ccc2ccccc21` (stereo not drawn) was tested. Which “hERG current change (%, negative = inhibition) at 10uM” value did it give?
Its value is 13.4%.

For `CCOC(=O)C1(Cc2cccc(F)c2)CCN(CC2CC2)CC1`, which “hERG current change (%, negative = inhibition) at 10uM” value is on record?
Its value is -33.4%.

For `Cc1cccc(OCCOC(=O)C2CCN(S(=O)(=O)c3cccs3)CC2)c1`, which “hERG current change (%, negative = inhibition) at 10uM” value is on record?
The value was 6.58%.

`CCO[C@@H]1OC(C(=O)Nc2ccccc2)=C[C@H](c2coc3ccccc3c2=O)[C@H]1CCCO` was tested. Which “hERG current change (%, negative = inhibition) at 10uM” value did it give?
The value was -50.9%.

For `CCN(CC(=O)NCc1ccc(Cl)cc1)C(=O)Cc1ccc(OC)cc1`, which “hERG current change (%, negative = inhibition) at 10uM” value is on record?
The value was -75.7%.

With `O=C(CN(Cc1ccccc1F)C(=O)c1csnn1)NCc1ccc2c(c1)OCO2` as the compound, how does the “hERG current change (%, negative = inhibition) at 10uM” value read?
Its value is -22%.

Which “hERG current change (%, negative = inhibition) at 10uM” value does the source give for `Cc1cccc(NC(=S)N2CCN(C(=O)c3ccco3)CC2)c1` here?
The value was -9.36%.

For `CC(C)CNC(=O)C1CCCN(S(=O)(=O)c2ccc(-n3cnnn3)cc2)C1` (stereo not drawn), which “hERG current change (%, negative = inhibition) at 10uM” value is on record?
The value was -0.697%.

Which “hERG current change (%, negative = inhibition) at 10uM” value does the source give for `O=C(CN1C(=O)COc2ccccc21)NCCCN1CCN(c2ccccc2F)CC1` here?
The value was -10.7%.

`C=CCn1c(SCCCCCC)nc(O)cc1=O` was tested. Which “hERG current change (%, negative = inhibition) at 10uM” value did it give?
Its value is -4%.

For `CC(=O)c1ccc(OCCNS(=O)(=O)c2ccc(-n3cnnn3)c(C)c2)cc1`, which “hERG current change (%, negative = inhibition) at 10uM” value is on record?
Its value is -2.88%.

`Cc1ccc(C(=O)N2CCN(Cc3ccc4c(c3)OCO4)CC2)cc1C` was tested. Which “hERG current change (%, negative = inhibition) at 10uM” value did it give?
The value was -14.4%.

How did the “hERG current change (%, negative = inhibition) at 10uM” value turn out when `O=C(Nc1ccc(Cl)cc1C(F)(F)F)c1ccccc1` was run?
The value was 8.81%.
